Data reported in PubChem BioAssay (NCATS).
Where “and” joins values, the source holds several entries; their conditions need not be identical. Equal values may be shown once. Inconclusive results are not listed. Calls of active or inactive are those of the source. Unless noted, calls follow the shape of the full dose curve.

What was measured:
[1] = qHTS for Inhibitors of the Functional Ribonucleoprotein Complex (vRNP) of Lassa (LASV) Arenavirus: LASV Primary Screen - GLuc reporter signal (AID 1347082; calls by dose curve; tested in HEK293 reporter line; also: nearly all actives have a fitted effect of over 60% in size)
[2] = qHTS for Inhibitors of the Functional Ribonucleoprotein Complex (vRNP) of Lassa (LASV) Arenavirus: Viability assay - alamar blue signal for LASV Primary Screen (AID 1347083; calls by dose curve; tested in HEK293 reporter line; also: nearly all actives have a fitted effect of over 80% in size)
[3] = qHTS for Inhibitors of the Functional Ribonucleoprotein Complex (vRNP) of Lymphocytic Choriomeningitis Arenaviruses (LCMV): Viability assay - alamar blue signal for LCMV Primary Screen (AID 1347085; calls by dose curve; tested in HEK293 reporter line; also: nearly all actives have a fitted effect of over 80% in size)
[4] = target: Nucleoprotein (Lymphocytic choriomeningitis virus (strain Armstrong)) (UniProt P09992); experiment: qHTS for Inhibitors of the Functional Ribonucleoprotein Complex (vRNP) of Lymphocytic Choriomeningitis Arenaviruses (LCMV): LCMV Primary Screen - GLuc reporter signal (AID 1347086); also: nearly all actives have a fitted effect of over 70% in size
[5] = Primary qHTS for Huh7 cytotoxicity: counterscreen for inhibitors of MERS-S pseudotyped particle cell entry (AID 1479147); settings: outcome: dose series up to 57.1 µM unless noted
[6] = Primary qHTS for inhibitors of MERS-S pseudo-typed particle cell entry (AID 1479149); also: nearly all actives have a fitted effect of over 60% in size
[7] = Primary qHTS for Vero E6 cytotoxicity: counterscreen for inhibitors of SARS-S pseudo-typed particle cell entry (AID 1479150); settings: outcome: dose series up to 57.1 µM unless noted
[8] = Cytotoxicity counterscreen for inhibitors of SARS-CoV-2 cell entry (AID 1645845); also: nearly all actives have a fitted effect of over 50% in size
Outline: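 ATP-content luminescence (ATPLite 1step, 15 min RT) read after 48 h compound exposure of Expi293F cells stably expressing human ACE2; normalized to cells-only wells and media-only wells.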

[9] = Primary qHTS to identify inhibitors of SARS-CoV-2 cell entry (AID 1645846); settings: activity change, negative = inhibition: at 57.1 µM (top of the series) unless noted; also: nearly all actives have a fitted effect of over 45% in size
Outline: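 Using luciferase-reporting pseudoviruses carrying Wuhan-Hu-1 spike, the screen tracks entry into stably ACE2-expressing cells over 48 hr. Activity is expressed relative to spike particles versus particles lacking any fusion protein.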

[10] = AP1 Signaling Pathway (AID 357; active = well fitted curve in either direction with a large enough effect, not every such curve was filed as active)
Outline: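 ME-180 cells with beta-lactamase reporter under AP-1 response element, stimulated with EC50 EGF; compounds tested in titration series, 5 h at 37 °C. CCF4 substrate added 2.5 h at room temperature; 460/530 nm emission ratio gave %activity and AC50.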

[11] = target: Cytochrome P450 1A2 (Homo sapiens) (UniProt P05177); experiment: p450-cyp1a2 (AID 410); also: potency is read from the fitted curve at half-maximal effect
Outline: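 Read-out is luminescence from luciferin produced by CYP1A2 demethylation of Luciferin-ME (100uM, at Km). Detection reagent stopped the 60 min NADPH-dependent reaction; signals were normalized to 57 uM furafylline.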

[12] = Stat Signaling Pathway (AID 446; active = well fitted curve in either direction with a large enough effect, not every such curve was filed as active;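 also: ME-180 cervical cancer cells given 40 pM IL-6 alongside compound; SIE-controlled beta-lactamase reporter measured as 460/530 nm FRET emission ratio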)
Outline: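 Emission at 460 and 530 nm (excitation 405 nm) reports SIE-controlled beta-lactamase in ME-180 cells. Cells received compound with 40 pM IL-6 for 5 hrs at 37 C; data scaled between 300 pM IL-6 and 125 nM JAK-inhibitor controls.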

[13] = target: Glucocorticoid receptor (Homo sapiens) (UniProt P04150); experiment: GR-EFC Redistribution (AID 451); settings: CHO-K1 GR-EFC translocation, beta-gal luminescence, 2 h; also: potency is read from the fitted curve at half-maximal effect
Outline: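 Translocation of GR-ED fusion to nuclear EA restores b-gal, read by luminescence after 1 h room-temperature detection. Engineered CHO-K1 biosensor cells, 1,000/well, exposed 2 h at 37 C to titrations up to 46 uM final.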

[14] = target: Mitogen-activated protein kinase 10 (Mus musculus) (UniProt Q61831); experiment: JNK3 AlphaScreen Assay (AID 530; active = well fitted curve in either direction with a large enough effect, not every such curve was filed as active;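 also: kinase came from lysate of stimulated human HepG2 cells; signal reports phosphorylation of biotinylated GST-cJun 1-79 at Ser73 with 10 µM ATP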)
Outline: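 Kinase buffer: 20 mM Tris-HCl pH 7.6, 10 mM MgCl2, 1 mM DTT, 0.1 mM Na3VO4, 0.01% Tween-20; ATP 10 uM. Substrate biotin-GST-cJun(1-79), enzyme from activated HepG2 lysates. Detection by Ser73 phospho-antibody AlphaScreen.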

[15] = target: 3',5'-cyclic-AMP phosphodiesterase 4B (Homo sapiens) (UniProt Q07343); experiment: qHTS Assay for Inhibitors of PDE-IV (AID 607; active = well fitted activation curve with a large enough effect in the main read-out, with a control signal flat, not every such curve was filed as active)
Outline: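 The readout is membrane depolarisation from a cAMP-sensing CNG channel, detected with a potential dye at ex 535/em 590. Cells were HEK293-derived (endogenous PDE-IV) at 1000 cells/well, titrated up to 22.9 uM final.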

[16] = target: Cytochrome P450 2C9 (Homo sapiens) (UniProt P11712); experiment: qHTS Assay for Inhibitors and Substrates of Cytochrome P450 2C9 (AID 883; active = well fitted curve in the direction sought with a large enough effect; an effect the other way counts as inactive or inconclusive; also: nearly all actives have a fitted effect of over 60% in size)
Outline: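 Luminescent read-out of deoxyluciferin hydroxylation, normalized to 57uM sulphaphenazole (AC100). Reaction: 10nM enzyme, 100uM Luciferin-H (equal to KM), 25mM KPO4, 10 min compound preincubation, then 60 min with NADPH regeneration, both at 37C.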

[17] = target: Cytochrome P450 2D6 (Homo sapiens) (UniProt P10635); experiment: qHTS Assay for Inhibitors and Substrates of Cytochrome P450 2D6 (AID 891; active = well fitted curve in the direction sought with a large enough effect; an effect the other way counts as inactive or inconclusive; also: potency is read from the fitted curve at half-maximal effect; nearly all actives have a fitted effect of over 60% in size)
Outline: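 Luminescent read-out of luciferin formed by 5 nM human CYP2D6 demethylating 30 uM Luciferin-ME EGE (Km level) over 60 min at room temperature after NADPH regeneration addition. Data normalized to full inhibition by 1.43 uM quinidine.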

[18] = target: Cytochrome P450 2C19 (Homo sapiens) (UniProt P33261); experiment: qHTS Assay for Inhibitors and Substrates of Cytochrome P450 2C19 (AID 899; active = well fitted curve in the direction sought with a large enough effect; an effect the other way counts as inactive or inconclusive; also: nearly all actives have a fitted effect of over 60% in size)
Outline: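 Luminescence readout of luciferin formed from 10uM Luciferin-H EGE (KM level) by 5 nM CYP2C19 in 50mM KPO4. 60 min NADPH-driven reaction at 37C after 10 min compound preincubation; data scaled to 57uM ketoconazole inhibition.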

[19] = target: Rap guanine nucleotide exchange factor 3 (Homo sapiens) (UniProt O95398); experiment: Confirmatory qHTS for agonist of cAMP-regulated guanine nucleotide exchange factor 3 (EPAC1) (AID 1645881; active = well fitted curve in the direction sought with a large enough effect; an effect the other way counts as inactive or inconclusive;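 also: EPAC1 catalysed release of BODIPY-GDP from Rap1B seen as fluorescence loss; nearly all actives have a fitted effect of over 75% in size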)
[20] = target: Rap guanine nucleotide exchange factor 4 (Homo sapiens) (UniProt Q8WZA2); experiment: Confirmatory qHTS for agonist of cAMP-regulated guanine nucleotide exchange factor 4 (EPAC2) (AID 1645884; active = well fitted curve in the direction sought with a large enough effect; an effect the other way counts as inactive or inconclusive;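 also: nucleotide exchange releases bodipy-GDP from Rap1 and this lowers its fluorescence; nearly all actives have a fitted effect of over 65% in size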)
[21] = target: Rap guanine nucleotide exchange factor 4 (Homo sapiens) (UniProt Q8WZA2); experiment: Confirmatory qHTS for antagonist of cAMP-regulated guanine nucleotide exchange factor 4 (EPAC2) (AID 1645885; active = well fitted curve in the direction sought with a large enough effect; an effect the other way counts as inactive or inconclusive; also: potency is read from the fitted curve at half-maximal effect; nearly all actives have a fitted effect of over 25% in size)
[22] = target: Rap guanine nucleotide exchange factor 3 (Homo sapiens) (UniProt O95398); experiment: Counterscreen qHTS for antagonist of cAMP-regulated guanine nucleotide exchange factor 3 (EPAC1) (AID 1645888; active = well fitted curve in the direction sought with a large enough effect; an effect the other way counts as inactive or inconclusive;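 also: fluorescence loss as bound BODIPY-GDP is released from Rap1B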)
Outline: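 Rap1B-BODIPY-GDP 250 nM + GDP 50 uM; cpds 7-pt, final 9.74 nM–152 uM (activator mode) or from 7.32 nM upwards (inhibitor mode); RT; FI 480/540 nm at 5 and 30 min, then ± cAMP, reread.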

Chain of Rap guanine nucleotide exchange factor 4 (Homo sapiens) (Q8WZA2 whole entry, looked up): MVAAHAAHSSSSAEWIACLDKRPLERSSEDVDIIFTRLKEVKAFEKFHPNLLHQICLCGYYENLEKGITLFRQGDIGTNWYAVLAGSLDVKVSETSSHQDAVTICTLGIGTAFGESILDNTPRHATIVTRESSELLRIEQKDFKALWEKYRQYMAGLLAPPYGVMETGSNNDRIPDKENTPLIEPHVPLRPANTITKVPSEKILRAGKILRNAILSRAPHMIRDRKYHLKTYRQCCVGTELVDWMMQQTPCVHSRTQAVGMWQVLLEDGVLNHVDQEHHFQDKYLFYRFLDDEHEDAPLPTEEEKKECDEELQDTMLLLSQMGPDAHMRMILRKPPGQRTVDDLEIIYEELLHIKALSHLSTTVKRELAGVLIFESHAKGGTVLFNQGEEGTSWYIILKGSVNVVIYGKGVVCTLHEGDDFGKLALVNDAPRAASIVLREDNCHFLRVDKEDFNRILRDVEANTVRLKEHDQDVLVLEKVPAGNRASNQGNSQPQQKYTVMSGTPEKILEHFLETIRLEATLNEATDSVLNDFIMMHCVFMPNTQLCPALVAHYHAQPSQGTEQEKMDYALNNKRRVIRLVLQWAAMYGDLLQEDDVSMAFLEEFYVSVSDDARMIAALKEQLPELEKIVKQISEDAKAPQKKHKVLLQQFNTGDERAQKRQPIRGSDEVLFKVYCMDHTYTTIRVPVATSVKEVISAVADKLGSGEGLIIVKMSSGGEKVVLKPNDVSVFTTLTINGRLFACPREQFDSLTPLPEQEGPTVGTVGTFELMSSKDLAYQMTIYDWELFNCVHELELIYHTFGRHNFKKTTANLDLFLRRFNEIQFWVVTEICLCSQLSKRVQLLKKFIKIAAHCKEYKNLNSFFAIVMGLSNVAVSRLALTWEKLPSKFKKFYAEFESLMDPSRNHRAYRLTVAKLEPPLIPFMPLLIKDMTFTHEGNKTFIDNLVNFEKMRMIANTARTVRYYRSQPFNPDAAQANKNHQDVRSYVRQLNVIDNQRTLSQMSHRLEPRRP
Chain of Rap guanine nucleotide exchange factor 3 (Homo sapiens) (O95398 whole entry, looked up): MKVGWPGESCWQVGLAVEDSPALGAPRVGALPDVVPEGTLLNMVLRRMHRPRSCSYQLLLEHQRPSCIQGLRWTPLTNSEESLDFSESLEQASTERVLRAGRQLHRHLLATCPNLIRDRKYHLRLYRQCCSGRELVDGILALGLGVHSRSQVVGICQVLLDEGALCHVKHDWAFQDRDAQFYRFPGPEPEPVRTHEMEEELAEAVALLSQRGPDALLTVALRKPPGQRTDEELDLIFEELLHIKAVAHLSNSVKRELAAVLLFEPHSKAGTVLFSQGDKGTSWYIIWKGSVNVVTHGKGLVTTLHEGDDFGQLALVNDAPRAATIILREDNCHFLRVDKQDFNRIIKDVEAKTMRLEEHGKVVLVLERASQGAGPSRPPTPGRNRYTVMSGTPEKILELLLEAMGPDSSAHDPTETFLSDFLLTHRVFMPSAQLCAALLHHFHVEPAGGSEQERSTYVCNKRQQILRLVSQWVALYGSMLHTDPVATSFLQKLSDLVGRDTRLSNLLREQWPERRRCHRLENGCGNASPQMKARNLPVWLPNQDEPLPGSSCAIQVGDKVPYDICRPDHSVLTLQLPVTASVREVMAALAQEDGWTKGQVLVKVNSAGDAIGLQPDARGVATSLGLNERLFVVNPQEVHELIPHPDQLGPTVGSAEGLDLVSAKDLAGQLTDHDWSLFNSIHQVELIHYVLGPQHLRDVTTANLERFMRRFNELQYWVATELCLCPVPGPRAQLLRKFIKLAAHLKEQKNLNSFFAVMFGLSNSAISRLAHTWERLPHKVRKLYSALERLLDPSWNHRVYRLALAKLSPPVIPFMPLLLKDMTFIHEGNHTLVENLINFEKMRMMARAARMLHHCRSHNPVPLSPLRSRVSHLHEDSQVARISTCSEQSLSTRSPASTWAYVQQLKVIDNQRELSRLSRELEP
Chain of Nucleoprotein (Lymphocytic choriomeningitis virus (strain Armstrong)) (P09992 whole entry, looked up): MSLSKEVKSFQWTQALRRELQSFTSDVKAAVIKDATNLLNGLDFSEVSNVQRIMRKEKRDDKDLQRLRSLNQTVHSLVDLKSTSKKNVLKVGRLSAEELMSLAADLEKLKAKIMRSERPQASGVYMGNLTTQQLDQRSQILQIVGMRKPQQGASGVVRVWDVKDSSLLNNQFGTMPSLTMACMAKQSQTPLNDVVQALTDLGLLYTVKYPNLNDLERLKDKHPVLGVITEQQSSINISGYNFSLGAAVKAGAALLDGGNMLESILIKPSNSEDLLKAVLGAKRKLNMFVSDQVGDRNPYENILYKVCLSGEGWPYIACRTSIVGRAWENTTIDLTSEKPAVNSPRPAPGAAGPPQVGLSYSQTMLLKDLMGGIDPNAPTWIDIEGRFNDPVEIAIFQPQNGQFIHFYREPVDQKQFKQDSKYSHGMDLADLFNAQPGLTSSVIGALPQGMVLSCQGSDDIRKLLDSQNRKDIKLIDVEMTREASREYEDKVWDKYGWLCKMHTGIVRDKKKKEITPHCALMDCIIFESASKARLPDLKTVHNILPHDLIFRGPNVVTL
Chain of Glucocorticoid receptor (Homo sapiens) (P04150 whole entry, looked up, the tested form may be a part): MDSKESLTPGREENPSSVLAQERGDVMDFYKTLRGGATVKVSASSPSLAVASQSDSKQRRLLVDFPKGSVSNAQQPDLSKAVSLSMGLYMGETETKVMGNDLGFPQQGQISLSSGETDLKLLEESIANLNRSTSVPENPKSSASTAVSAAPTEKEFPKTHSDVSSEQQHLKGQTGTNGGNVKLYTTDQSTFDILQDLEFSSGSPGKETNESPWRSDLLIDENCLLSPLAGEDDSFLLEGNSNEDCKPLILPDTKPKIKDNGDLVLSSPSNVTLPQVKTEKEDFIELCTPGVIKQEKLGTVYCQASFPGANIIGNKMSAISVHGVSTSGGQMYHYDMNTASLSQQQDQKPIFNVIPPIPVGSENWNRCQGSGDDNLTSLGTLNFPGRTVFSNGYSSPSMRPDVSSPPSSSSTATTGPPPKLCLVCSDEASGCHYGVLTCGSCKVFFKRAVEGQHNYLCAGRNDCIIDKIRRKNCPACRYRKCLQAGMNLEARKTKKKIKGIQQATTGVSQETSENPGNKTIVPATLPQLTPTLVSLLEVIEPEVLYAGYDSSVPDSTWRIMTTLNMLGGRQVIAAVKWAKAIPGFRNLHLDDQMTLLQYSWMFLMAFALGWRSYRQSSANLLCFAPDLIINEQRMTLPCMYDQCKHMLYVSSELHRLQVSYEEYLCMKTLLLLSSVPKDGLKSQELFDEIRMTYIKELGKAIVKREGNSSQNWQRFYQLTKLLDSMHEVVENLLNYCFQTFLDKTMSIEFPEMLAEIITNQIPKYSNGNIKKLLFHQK
Chain of Cytochrome P450 1A2 (Homo sapiens) (P05177 whole entry, looked up): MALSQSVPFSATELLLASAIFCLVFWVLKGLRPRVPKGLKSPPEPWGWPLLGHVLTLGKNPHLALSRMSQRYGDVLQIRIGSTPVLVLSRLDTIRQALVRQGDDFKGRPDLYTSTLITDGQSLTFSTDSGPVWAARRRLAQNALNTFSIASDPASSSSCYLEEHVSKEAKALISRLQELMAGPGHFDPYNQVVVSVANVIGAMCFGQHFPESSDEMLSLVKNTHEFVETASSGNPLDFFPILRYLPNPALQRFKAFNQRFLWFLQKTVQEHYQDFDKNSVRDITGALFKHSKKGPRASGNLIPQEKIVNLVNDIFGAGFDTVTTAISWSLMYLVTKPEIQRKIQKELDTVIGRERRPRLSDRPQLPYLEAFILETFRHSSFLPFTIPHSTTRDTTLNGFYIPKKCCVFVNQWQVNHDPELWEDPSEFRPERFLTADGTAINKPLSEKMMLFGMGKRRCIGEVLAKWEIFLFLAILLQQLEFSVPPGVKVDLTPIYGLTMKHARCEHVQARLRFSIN
Chain of Cytochrome P450 2C19 (Homo sapiens) (P33261 whole entry, looked up): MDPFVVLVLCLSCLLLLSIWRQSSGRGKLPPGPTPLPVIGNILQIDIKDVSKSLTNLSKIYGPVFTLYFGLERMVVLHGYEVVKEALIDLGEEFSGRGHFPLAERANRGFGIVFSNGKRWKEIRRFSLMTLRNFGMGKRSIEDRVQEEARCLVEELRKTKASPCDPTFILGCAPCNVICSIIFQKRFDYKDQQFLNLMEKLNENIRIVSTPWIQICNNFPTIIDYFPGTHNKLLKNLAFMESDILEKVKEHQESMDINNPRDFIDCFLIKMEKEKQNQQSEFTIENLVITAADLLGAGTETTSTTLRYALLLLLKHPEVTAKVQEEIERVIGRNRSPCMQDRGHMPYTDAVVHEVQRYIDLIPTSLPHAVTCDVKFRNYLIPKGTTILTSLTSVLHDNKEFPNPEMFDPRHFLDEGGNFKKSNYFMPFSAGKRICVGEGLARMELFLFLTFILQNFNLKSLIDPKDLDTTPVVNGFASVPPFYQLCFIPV
Chain of Cytochrome P450 2D6 (Homo sapiens) (P10635 whole entry, looked up): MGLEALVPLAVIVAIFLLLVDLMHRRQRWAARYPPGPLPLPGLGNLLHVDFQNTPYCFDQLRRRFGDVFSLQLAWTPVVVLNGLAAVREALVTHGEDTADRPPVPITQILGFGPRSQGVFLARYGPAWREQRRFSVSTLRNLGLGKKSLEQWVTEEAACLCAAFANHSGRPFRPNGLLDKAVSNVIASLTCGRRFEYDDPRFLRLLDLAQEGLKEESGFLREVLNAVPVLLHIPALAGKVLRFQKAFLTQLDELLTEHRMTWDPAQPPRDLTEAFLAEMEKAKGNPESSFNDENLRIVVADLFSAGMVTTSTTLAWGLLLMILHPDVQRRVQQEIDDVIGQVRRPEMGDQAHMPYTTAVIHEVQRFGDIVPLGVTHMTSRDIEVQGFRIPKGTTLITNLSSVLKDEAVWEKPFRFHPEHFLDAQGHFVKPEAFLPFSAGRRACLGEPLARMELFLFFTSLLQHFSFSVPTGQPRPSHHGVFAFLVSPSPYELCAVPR

O=C1c2c(O)cccc2[C@@H]([C@@H]2O[C@H](CO)[C@@H](O)[C@H](O)[C@H]2O)c2cc(CO)cc(O)c21
inactive: Potency [1] | Potency [2] | Potency [3] | Potency [4] | outcome [5] | Potency [6] | outcome [7] | Potency [8]
-0.84%: activity change, negative = inhibition [9]

CC(C)(CO)[C@@H](O)C(=O)NCCC(=O)O
inactive: Potency [1] | Potency [2] | Potency [3] | Potency [4] | outcome [5] | Potency [6] | outcome [7] | Potency [8]

CC1=C[C@@H]2c3cccc4[nH]cc(c34)C[C@H]2N(C)C1
active: Potency [11] 3.16 µM | Potency [17] 2 µM
inactive: outcome [10] | outcome [12] | Potency [13] > 46 µM | outcome [14] | Potency [15] | Potency [16] | Potency [18]

CCCOc1ccc2[nH]cc(C3=CCNCC3)c2n1
inactive: Potency [13] > 46 µM | outcome [14]
active: Potency [11] 0.126 µM

Clc1ccc(COC(Cn2ccnc2)c2ccc(Cl)cc2Cl)c(Cl)c1 (centres undefined)
inactive: outcome [12] | outcome [19] | outcome [20] | outcome [22]
active: Potency [21] 49.4 µM and 21.3 µM
